Screens from PubChem BioAssay.
IL-1B inflam inh – inflammasome signaling inhibition, IL-1 beta readout | THP-1 LPS/ATP IL-1B secretion, AlphaLISA, 16 h; active compounds read low | activity change, % at 57.5 µM | actives 4.7% (n = 360,000); in the data active means activity change below about -50%; inconclusive means mostly about -30% to -49%
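Secreted IL-1B measured by AlphaLISA bead assay after 16 h compound exposure of THP-1 cells; compounds (final up to 57.5 uM) added 1 h before LPS (250 ng/mL) and ATP (1.25 mM) stimulation; lower signal means less secretion.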
Gal4-VP16 FLuc – counter-screen for ROR gamma inhibitors: Gal4-VP16 reporter | Drosophila S2 Gal4-VP16 UAS-luciferase, luminescence, 20 h | Potency, µM (series often up to 53.6 µM), for inactives: at the highest dose activity, negative = inhibition, usual class: inhibitors | actives 3.5% (n = 310,000);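 further: Gal4-VP16 expression switched on by copper sulfate through the metallothionein promoter; potency means the concentration at half of the fitted maximal effect; nearly all actives have a fitted effect of over 50% in size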
RORgamma inh – ROR gamma (mouse) transcription inhibition; Drosophila S2 Gal4-RORgamma UAS-luciferase reporter, 20 h; Potency, µM (titrated, usually from 53.6 µM), without a hit: top-dose activity change, negative = inhibition, actives largely listed as inhibitors; actives 5.4% (n = 310,000); further: potency means the concentration at half of the fitted maximal effect; nearly all actives have a fitted effect of over 60% in size
Target sequence (P51450 whole entry, looked up, the tested form may be a part): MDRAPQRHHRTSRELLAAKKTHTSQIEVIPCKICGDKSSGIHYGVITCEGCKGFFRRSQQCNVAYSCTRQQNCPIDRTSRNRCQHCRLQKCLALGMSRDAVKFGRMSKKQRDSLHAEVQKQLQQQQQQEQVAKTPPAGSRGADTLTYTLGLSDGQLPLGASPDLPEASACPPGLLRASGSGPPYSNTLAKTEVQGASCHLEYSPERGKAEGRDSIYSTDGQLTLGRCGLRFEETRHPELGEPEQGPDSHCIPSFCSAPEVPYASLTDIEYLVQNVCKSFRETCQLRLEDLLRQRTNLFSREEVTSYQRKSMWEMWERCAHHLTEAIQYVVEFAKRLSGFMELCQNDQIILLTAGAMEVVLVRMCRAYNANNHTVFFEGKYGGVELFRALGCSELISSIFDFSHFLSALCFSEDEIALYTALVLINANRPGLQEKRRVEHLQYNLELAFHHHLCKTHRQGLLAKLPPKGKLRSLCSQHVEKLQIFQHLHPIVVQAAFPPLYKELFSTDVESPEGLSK
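ROR gamma transcriptional activity was tracked as Gal4-UAS luciferase output in stably transfected Drosophila Schneider cells, with compound added 1 hr before 700 uM copper sulfate induction and a 20 hr ambient-temperature incubation.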
TDP1 cell noCPT – qHTS for Inhibitors of human tyrosyl-DNA phosphodiesterase 1 (TDP1): qHTS in cells in absence of CPT; DT40 Tdp1-/- hTDP1 cells, no CPT, ATP luminescence, 48 h; Potency, µM (series often up to 46.2 µM), without a hit: at the top dose activity change, negative = growth inhibition, usual class: inhibitors; actives 15% (n = 420,000); further: potency means the concentration at half of the fitted maximal effect; nearly all actives have a fitted effect of over 55% in size
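DT40 Tdp1-/-;hTDP1 cells, no CPT (DMSO vehicle only), 400 cells/well; compounds pin-transferred; ≥48 hr, 37 °C; CellTiter-Glo 30 min RT dark, luminescence read.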
TDP1 cell CPT – DT40-hTDP1 cell growth loss with CPT; Potency, µM (highest dose often 46.2 µM), without a hit: top-dose activity change, negative = growth inhibition, usual class: inhibitors; actives 12% (n = 420,000); chicken DT40 Tdp1-/-;hTDP1 cells + 20 nM CPT, ATP luminescence, 48 h; further: potency means the concentration at half of the fitted maximal effect; nearly all actives have a fitted effect of over 55% in size
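Chicken DT40 Tdp1-/- cells stably complemented with human TDP1 were seeded at 400 cells/well in medium containing 20 nM camptothecin, exposed to pin-transferred compounds, and grown at 37 °C for at least 48 hr. Viability was read as ATP luminescence.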
ELG1 DNA repair – ELG1-dependent DNA repair inhibition; AID 504467; actives 2.3% (n = 330,000); HEK293T ELG1-luciferase reporter, luminescence, 16 h; DNA damage induced by 5-fluorouridine; Potency, µM (highest dose often 46.1 µM), for the others: at the highest dose activity change, negative = inhibition, hits mostly inhibitors; further: potency means the concentration at half of the fitted maximal effect; nearly all actives have a fitted effect of over 55% in size
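Cells (2,000 per well) received 5-fluorouridine plus test compound or DMSO and were incubated 16 hr at 37 °C, 5% CO2. Luciferase activity was read by luminescence 30 min after ONE-Glo addition; signal suppression marked inhibition of damage-induced ELG1 function.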
Starred values were filed as active, the others as inactive; ? = inconclusive; / = no result shown. Only some compounds are listed: those with a hit (about 21% of all), similar ones and a draw of the others. Unless noted, the call rests on the fitted dose curve; in most records, active means well fitted curve in the direction sought with a large enough effect; inconclusive means small, poorly fitted or top-dose-only effect, or another doubt; inactive means no such curve, though single readings can be large; an effect the other way counts as inactive or inconclusive. On the % scale 0 is the no-effect control and ±100 the full control effect.

SMILES | IL-1B inflam inh | Gal4-VP16 FLuc | RORgamma inh | TDP1 cell noCPT | TDP1 cell CPT | ELG1 DNA repair
CCC1CCCCN1C(=O)Cn1c(=O)oc2cc(S(=O)(=O)N3CCCCC3)ccc21 (stereo unspecified) | / | / | / | -26% | -26% | /
CCC(=O)N1CCN(c2ccc(Cl)cc2NC(=O)c2ccc(N3CCCC3)c([N+](=O)[O-])c2)CC1 | -51* | -7% | 5% | ? | ? | -18%
Cn1nccc1C(=O)N/N=C/c1c(O)ccc2ccccc12 | 286 | 2.8µM* | 3.2µM* | 3.3µM* | 4.6µM* | ?
COc1ccc(C(=O)N2CCC2)cc1S(=O)(=O)NCc1ccc(Cl)cc1 | 26 | / | / | 13% | 4% | 12%
Cc1ccccc1C(=O)NC(=S)Nc1ccccc1C(F)(F)F | -3 | ? | 0.79µM* | ? | -27% | -17%
COc1ccc(OC)c(S(=O)(=O)N2CCC(C(=O)Nc3cccc(C)c3C)CC2)c1 | -21 | -2% | 26% | -14% | -7% | ?
CCN(CC)C(=O)c1ccc(NS(=O)(=O)c2ccc3[nH]c(=O)[nH]c3c2)cc1 | -6 | -24% | 11% | -3% | -2% | 18µM*
CCCCCOc1ccc(C(=O)CCC(=O)NC(C)c2ccc(S(N)(=O)=O)cc2)cc1 (stereo unspecified) | 19 | / | / | ? | ? | ?
COc1cc(NC(=O)CC(C)S(=O)(=O)c2cc3c4c(c2)CCN4C(=O)CC3)cc(OC)c1 (stereo unspecified) | / | / | / | -9% | -18% | /
Cc1cc(C)c(C)c(OCC(=O)NCC2CCCO2)c1 (stereo unspecified) | -5 | -10% | -29% | -12% | ? | 4%
C=Cc1ccccc1C=C | / | -13% | 14% | / | / | /
COCCN(CCOC)S(=O)(=O)c1ccc(C(=O)Nc2nc(-c3ccncc3)cs2)cc1 | 1 | -14% | 25% | ? | ? | ?
CN(CC(=O)Nc1ccc(S(=O)(=O)N2CCCC2)cc1)Cc1c(F)cccc1Cl | -60* | -8% | 0% | 16µM* | 15µM* | ?
Cc1ccc(-c2csc(NC(=O)c3ccc(-c4ccccc4)cc3)n2)o1 | -23 | ? | ? | ? | 16µM* | -2%
Cc1ccc(NC(=S)NC(=O)c2ccc(F)cc2)cc1S(=O)(=O)Nc1cccc(Cl)c1 | ? | -2% | -20% | 5.8µM* | 5.2µM* | ?
O=C(OCc1cn([C@H]2C[C@H](c3ccc(Cl)cc3)N(C(=O)c3cccs3)C[C@@H]2O)nn1)c1ccccc1 | 11 | / | / | 7% | 2% | /
C=CCn1c(=NC(=O)c2cc(Cl)sc2Cl)sc2cc(S(N)(=O)=O)ccc21 | -5 | ? | -3% | ? | ? | -19%
O=C(COc1ccc(Cl)cc1)OCc1cc(=O)n2nc(C3CCCCC3)sc2n1 | / | / | / | -23% | -3% | /
CC1=C(C(=O)Nc2ccc(Br)cc2)C(c2ccco2)NC(=O)N1 (stereo unspecified) | 11 | 2% | 32% | ? | 23µM* | 1%
COc1cc(OC)cc(-c2nc3ccccc3c(=O)n2OC(=O)c2ccc(C)c(C)c2)c1 | ? | ? | ? | ? | ? | 10µM*
CC(=O)N1CCC(=NNc2ccnc3cc(Cl)ccc23)CC1 | 40 | -3% | 42% | -6% | -12% | -8%
COc1ccc2c(c1)C(=O)[C@@H](OC(=O)NS(=O)(=O)c1ccc(F)cc1)[C@H](c1ccc(OC)c(Br)c1)O2 | / | 7% | -19% | / | / | /
O=C(c1ccc(S(=O)(=O)N2CCCC2)cc1)N1CCC(CN2C(=O)c3cccc4cccc(c34)C2=O)CC1 | -9 | -2% | ? | -24% | -7% | 10µM*
CCn1c(C)nc2cc(C(=O)NNC(=S)Nc3ccccc3)ccc21 | -2 | -21% | -28% | 2% | -6% | ?
CCc1ccccc1NC(=S)NC1CC2CCCC(C1)N2Cc1cccs1 (stereo unspecified) | ? | ? | 11µM* | ? | -25% | -2%
SMILES | IL-1B inflam inh | Gal4-VP16 FLuc | RORgamma inh | TDP1 cell noCPT | TDP1 cell CPT | ELG1 DNA repair
COc1ccc(NS(=O)(=O)c2cccc(C(=O)NC3CCN(Cc4ccccc4)CC3)c2)cc1 | -70* | -10% | -24% | ? | 15µM* | 1%
CCCCn1nnnc1C(c1ccccc1)N1CCN(c2ccccc2)CC1 (stereo unspecified) | -12 | / | / | ? | ? | /
Cc1ccc(CNC(=O)c2cnn(-c3cccc(C)c3)c2C2CCN(C(=O)OC(C)(C)C)CC2)cc1 | / | / | / | 23µM* | 16µM* | /
Cc1ccc2nc(-c3ccc(C)c(NC(=O)CSc4ccc(Cl)cc4)c3)oc2c1 | / | / | / | ? | 13µM* | /
CC(C)Cc1nnc(NC(=O)c2ccc(S(=O)(=O)N3CCCC3)cc2)s1 | 6 | / | / | -17% | -16% | 9%
Cc1ccc(NC(=S)NC2CC3CCCC(C2)N3Cc2cccs2)cc1 (stereo unspecified) | -74* | ? | 4.5µM* | 18µM* | ? | 3%
CN(C)Cc1ccccc1-c1cc(N(C)Cc2ccco2)ncn1 | / | -11% | 7% | -3% | -3% | /
CC(=O)NC1C(OC(=O)/C=C/c2ccccc2)OC(COC(C)=O)C(OC(C)=O)C1OC(C)=O (stereo unspecified) | -7 | -11% | -19% | 18% | 17% | ?
CCN(CC)C(=O)Cn1cc(SCC(=O)Nc2cccc(F)c2)c2ccccc21 | / | / | / | -13% | -6% | /
CC(C)Nc1nnc(SC(C)C(=O)NCc2ccc3c(c2)OCO3)s1 (stereo unspecified) | 27 | -5% | 5% | -1% | 30% | 1%
CCNC(=S)NNc1nc(N2CCCCC2)nc(N2CCOCC2)n1 | 17 | ? | 14µM* | 1% | 4% | 8%
CCc1cc(C(=O)NNC(=S)Nc2ccccc2C)cs1 | -3 | ? | -1% | ? | ? | ?
CCCn1cc(S(=O)(=O)c2ccc(CC)cc2)c(=O)c2cc(F)c(N3CCN(C)CC3)cc21 | / | / | / | 26µM* | 16µM* | /
Cc1ccc(C(=O)c2c3ccc([N+](=O)[O-])cc3[n+]([O-])n2CCCC(N)=O)cc1 | -7 | / | / | ? | 5.8µM* | -18%
O=[N+]([O-])c1cccc(I)c1 | / | -19% | 8% | / | / | /
Cc1ccc(NC(=O)CCC(=O)N2CCSc3ccccc32)cc1 | / | / | / | ? | 16µM* | /
CCCS(=O)(=O)c1ncc(Cl)c(C(=O)Nc2sc3c(c2C(=O)NCC)CCCC3)n1 | / | / | / | 0.79µM* | 1µM* | /
